Screen size: about 1,800 compounds; about 410 (23%) were called active. The rule behind the calls is not given here. Not all results are given here. Entries that show only a call come without a potency. Potency and affinity values are given separately.

A short description of this test: Vero cell cytotoxicity, cytotoxicity control for flavivirus capping enzyme inhibitors (AID 588742). Particulars: Vero cells viability, cytotoxicity counter-screen; series mostly up to 40 µM.
On to `COC/C=C/C1=CC2=CC(=O)C(C)(OC(=O)c3cnc4ccccc4n3)C(=O)C2=CN1C1CC1` (configuration not stated), for which the result was inactive.
As for `C=CCN1C=C2C(=O)C(C)(OC(=O)c3cnc4ccccc4n3)C(=O)C=C2C=C1/C=C/COC` (configuration not stated), the molecule was classed as inactive.
Then `CCc1ccccc1N1C(=O)C(Cl)=C(N2CCOCC2)C1=O`, with “inactive”; and `Cc1ccccc1N1C(=O)C(Cl)=C(N2CCOCC2)C1=O`, with “inactive”; and `Cc1ccc(Nc2cc(C)c(O)c(C)c2)cc1`, with “inactive”.
Regarding `Cc1ccc(S(=O)(=O)Nc2nc3ccccc3nc2NCc2ccco2)cc1`, the outcome was inactive.
`CC(C)C[C@H]1CN=C(Nc2ccccc2)N1CC(C)C`: the molecule was called inactive.
The entry for `Cc1ccc(OCC(=O)c2ccc(Cl)s2)c([N+](=O)[O-])n1` is “inactive”; for `CCOc1ccc2c(c1)C(C)=CC(C)(C)N2C(=O)Nc1ccccc1` it is “inactive”.
Take `O=c1[nH]c(/C=C/c2cccc([N+](=O)[O-])c2)c([N+](=O)[O-])c(=O)[nH]1`: the result was inactive.
As for `CN1C(=O)/C(=C/c2cccc([N+](=O)[O-])c2)C(=O)N1c1ccccc1`, the outcome was inactive.
Turning to `Cc1cc(C)cc(NC(=S)N(Cc2ccc(Cl)cc2)Cc2ccc(C(=O)O)cc2)c1`, the result was inactive.
Regarding `CSC1=C(C#N)C(=O)NC(c2ccccc2O)S1` (configuration not stated), the molecule was classed as inactive.
Regarding `Cc1ccc(OCc2ccc(C(=O)Nc3nccs3)o2)cc1C`, the result was inactive.
The entry for `CCn1c(C)[n+](CCCS(=O)(=O)[O-])c2cc(Cl)c(Cl)cc21` is “inactive”.
Turning to `O=S(=O)(O)c1cccc2cccc(Nc3ccccc3)c12`, the molecule was classed as inactive.
As for `COc1ccc(/C=C2/SC(=S)N(NS(=O)(=O)c3ccc(C)cc3)C2=O)cc1`, the call was inactive.
In the case of `CCC(COC)Oc1cc(NCc2ccccc2)c2ncn(C(C)C)c2c1` (configuration not stated), the result was inactive.
For `CCCCC1=CC2=C(c3ccco3)C(=O)C(C)(OC(=O)c3ccc(OC)cc3)C(=O)C2=CN1CC1CC1` (configuration not stated), the outcome was inactive.
As to `Cc1[nH]n(-c2ccccc2)c(=O)c1C(c1cccc([N+](=O)[O-])c1)c1c(C)[nH]n(-c2ccccc2)c1=O`, the call was inactive.
Turning to `Cc1cc(SCC(=O)c2cccc([N+](=O)[O-])c2)nc(=O)[nH]1`, the result was inactive.
The entry for `O=c1nc(/C=C/c2cc([N+](=O)[O-])ccc2Cl)cc(C(F)(F)F)[nH]1` is “inactive”; for `Cc1ccc(S(=O)(=O)NN2C(=O)/C(=C/c3cccs3)SC2=S)cc1` it is “inactive”.
The entry for `CC1=NN(c2ccccc2)C(=O)C1=Cc1ccccc1` is “inactive”; for `COc1cc(NC(=O)c2ccco2)c(OC)cc1NC(=O)CCC(=O)Nc1cc(C)ccc1C` it is “inactive”; for `COc1cc(/C=C2/SC(=S)N(CC(=O)O)C2=O)ccc1OCC(=O)Nc1ccc(C)c(C)c1` it is “inactive”.
Then `CCOC(=O)/C(=C\c1cn(C)c2ccccc12)[N+](=O)[O-]`, with “inactive”.

The values above are taken from PubChem BioAssay AID588742 (Southern Research Specialized Biocontainment Screening …, 2011).
